Test results published in the supplement of paper PMC7866885, “A novel bicyclic 2,4-diaminopyrimidine inhibitor of Streptococcus suis dihydrofolate reductase” (PeerJ, 2021).
± gives the standard deviation.

How the values were obtained:
[1] = system: Streptococcus suis HE06; assay: percent growth relative to DMSO control; higher = less growth inhibition; conditions: 10 µM; incubation time 18 h
Method: (§1)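 CLSI broth microdilution: 5x10^4 CFU of Streptococcus suis (strain P1/7 or HE06) incubated with 10 µM Pathogen Box compound in cation-adjusted Mueller Hinton broth, 37 °C, 5% CO2, 18 h. Growth read as OD600 and expressed as percent of the DMSO-treated control (100%); mean ± SD of three independent experiments.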

[2] = system: Streptococcus suis P1/7; assay: as above; conditions: 10 µM; incubation time 18 h
Method: as §1

Row | SMILES | percent growth [1] [%] | percent growth [2] [%]
1 | CNc1nnc(Sc2cnn(-c3ccccc3)c(=O)c2Cl)s1 | 81.9 ± 1.8 | 110 ± 52
2 | CN1CCN(c2nccc3[nH]c(-c4cccc(F)c4)cc23)CC1 | 97.4 ± 6.1 | 96 ± 26
3 | CCOC(=O)NC(=O)c1ccsc1NC(=O)c1nc2ccccc2s1 | 0.167 ± 0.2 | 5.08 ± 8.2
4 | O=C(Nc1cccc(Cl)c1)c1cnc(N2CCN(c3ccncc3)CC2)c(Cl)c1 | 62 ± 36 | 20.4 ± 12
5 | O=C(c1ccc(NCCO)cc1)C1C[C@H]1c1ccc(Cl)cc1 (some centres not stated) | 147 ± 53 | 67 ± 24
6 | C[C@]1(O)C[C@@H](c2nc(-c3ccc4ccc(-c5ccccc5)nc4c3)c3c(N)nccn32)C1 | 81.6 ± 9.1 | 97 ± 18
7 | NC(CC(=O)c1ccc(Cl)cc1Cl)C(Cl)(Cl)Cl (configuration not stated) | 58.8 ± 39 | 23.2 ± 36
8 | O=C(Nc1ccc(C(F)(F)F)c(C(F)(F)F)c1)c1cc(Cl)ccc1O | 0 | 6.44 ± 11
9 | CCOC(=O)c1c(NC(=O)c2c(F)c(F)c(F)c(F)c2F)sc(C(N)=O)c1C | 91.9 ± 6 | 83.2 ± 22
10 | Cc1cc(O)nc(-n2nc(C)cc2C)n1 | 18.2 ± 21 | 2.28 ± 2.3
11 | C[C@H](C(N)=O)N1CCCC[C@@H]1c1ccc(OCc2cccc(F)c2)cc1 | 125 ± 34 | 89.7 ± 15
12 | CCN(CC)CCCN1CCN(C(=O)c2cccc(-c3noc(C(F)(F)F)n3)c2)CC1 | 90.3 ± 14 | 138 ± 110
13 | COc1cccn2c(C(=O)N3CCCCC3)c(C(F)(F)F)nc12 | 111 ± 22 | 87 ± 21
14 | c1ccc(-c2[nH]c3ccccc3c2C(c2ccccn2)N2CCCC2)cc1 (configuration not stated) | 88.5 ± 4.3 | 108 ± 23
15 | CC1(COc2ccc(N3CCC(Oc4ccc(OC(F)(F)F)cc4)CC3)cc2)Cn2cc([N+](=O)[O-])nc2O1 (configuration not stated) | 91.7 ± 9.5 | 114 ± 61
16 | NCC(c1cccs1)S(=O)(=O)c1ccccc1 (configuration not stated) | 111 ± 30 | 90.2 ± 41
17 | Clc1cccc(CO[C@H]2CCc3ccccc3[C@@H]2n2ccnn2)c1 | 97.4 ± 3.9 | 95.9 ± 18
18 | CCC(Sc1nc2ccccc2o1)C(=O)Nc1nnc(C)s1 (configuration not stated) | 34.1 ± 46 | 0.154 ± 0.27
19 | COc1cc(C2=NCCN2)cc2cc(-c3ccc(C4=NCCN4)cc3)oc12 | 106 ± 34 | 83.2 ± 17
20 | c1ccc(Oc2ccc(-c3cc(CN4CCOCC4)[nH]n3)cc2)cc1 | 90.8 ± 3.9 | 95.7 ± 15
21 | CNC(=O)c1cc(S(=O)(=O)N2CCN(c3ccccn3)CC2)cs1 | 79.7 ± 12 | 129 ± 58
22 | COc1ccc(-c2cncc3ccc(C(=O)NCCCn4ccnc4)nc23)cc1 | 103 ± 28 | 70.1 ± 27
23 | Brc1c(-c2ccc3c(c2)OCO3)nc2ncccn12 | 95.7 ± 6.9 | 85.8 ± 20
24 | c1ccc2c(c1)CN(CC1CC1)CC1(CCN(Cc3c[nH]c4cnccc34)CC1)O2 | 85.1 ± 15 | 91.8 ± 5.5
25 | COc1cc(CN2CCC3(C=Cc4ccccc43)CC2)cc2c1OCO2 | 82 ± 16 | 83.9 ± 5.5
26 | NCCN(C(=O)c1ccc(Cl)cc1Cl)c1ccc(OCc2ccc(Cl)cc2)cc1 | 68.3 ± 61 | 25 ± 43

Row | SMILES | percent growth [1] [%] | percent growth [2] [%]
27 | CC1CS(=O)(=O)CCN1/N=C/c1ccc([N+](=O)[O-])o1 (configuration not stated) | 85.9 ± 6.6 | 85.1 ± 16
28 | CC(C)(C)OC(=O)N1CCN(c2cc(-c3ccc(Oc4ccccc4)cc3)n[nH]2)CC1 | 89.6 ± 5.8 | 28.7 ± 42
29 | Nc1ncnc2c1c(Cc1cccc3ccccc13)nn2CC1CCNCC1 | 105 ± 44 | 75 ± 5.4
30 | C[C@H](c1ccc2c(c1)CCCC2)N(C)c1ncc2c(N)nc(N)nc2n1 | 84.7 ± 9.1 | 76.6 ± 18
31 | Cc1cc(C)n2nc(C(=O)Nc3cc(C(F)(F)F)ccc3N3CCOCC3)nc2n1 | 240 ± 280 | 81.4 ± 16
32 | CC(=O)N1CCN(c2ccc(Oc3ccc(Cl)cc3O)cc2)CC1 | 142 ± 58 | 95.7 ± 30
33 | O=C(CN1CCOCC1)Nc1ccc2ncnc(Nc3ccc(OCc4cccc(F)c4)c(Cl)c3)c2c1 | 53.5 ± 39 | 63 ± 18
34 | COc1cncc(-c2cncc(N3CCN(c4ccncc4)CC3)n2)c1 | 87.2 ± 26 | 64.3 ± 15
35 | O=C(Nc1cccc(-c2ccc(NCCCN3CCCC3)nc2)c1)c1ccccc1 | 96.7 ± 23 | 72.5 ± 24
36 | Cc1cc(C(=O)Nc2cnn(Cc3ccc(Cl)cc3Cl)c2)no1 | 94.2 ± 5.5 | 97.5 ± 11
37 | COc1cccc(-c2nc3c(N4CCCC4)cccc3n2CC2CCCN2)n1 (configuration not stated) | 84.4 ± 7 | 58.2 ± 19
38 | Cc1ccc(NC(=O)c2nc[nH]c2C(=O)Nc2nc3ccccc3[nH]2)c(C)c1 | 47.8 ± 38 | 1.93 ± 0.44
39 | COc1ccc(OC(C)C(=O)Nc2ccc(Cl)cc2C)cc1 (configuration not stated) | 107 ± 13 | 82.7 ± 6.3
40 | Cc1nc(-c2ccccn2)nc(N(C)CCc2ccccc2)c1Cl | 9.53 ± 8.4 | -0.0636 ± 0.11
41 | N#CCN(CCCCN1CCN(c2ccc(F)cc2)CC1)C(=O)OCc1ccccc1 | 93.7 ± 14 | 75.8 ± 19
42 | O=C(NCCN1CCCC1)c1cc(NCCCCN2CCC(F)(F)CC2)nc2ccc(Cl)cc12 | 93 ± 6.6 | 79.3 ± 14
43 | O=C(CCC1CCCCC1)Nc1cccc(-c2nnc(-c3ccco3)o2)c1 | 93.8 ± 3.7 | 111 ± 46
44 | COc1ccc(C2CC(c3cccs3)=NN2C(=O)c2ccco2)cc1OC (configuration not stated) | 75.4 ± 3 | 99.7 ± 26
45 | Cc1cc(Cl)ccc1NC(=O)CCc1ccc(S(=O)(=O)NCC(C)C)cc1 | 87.8 ± 9.9 | 95.4 ± 17
46 | NC(=O)c1cc(Br)ccc1OCCOc1ccccc1 | 85.2 ± 9.9 | 73.4 ± 29
47 | CC(=O)Nc1ccc(-c2noc(CC3CCCN(Cc4cccc(F)c4C)C3)n2)cc1 (configuration not stated) | 109 ± 44 | 108 ± 44
48 | O=C(NCc1ccoc1)N1CCN(Cc2ccc3c(c2)OCO3)CC1 | 94 ± 5.7 | 78.3 ± 6.3
49 | CCCCc1ccc(NC(=O)Nc2ccc(O[C@H]3CCCC[C@@H]3N(C)c3ccccc3)c(F)c2)cc1 | 77.8 ± 26 | 67.2 ± 2.9
50 | Cc1[nH]c2cc(F)cc(F)c2c(=O)c1-c1ccc(Oc2ccc(OC(F)(F)F)cc2)cc1 | 96.3 ± 3.2 | 88.9 ± 18
51 | CC(=O)NC[C@@H]1CN(c2ccc(N3CCOCC3)c(F)c2)C(=O)O1 | 3.9 ± 5.2 | 3.05 ± 1.6
